A selection: hits, their analogues and other compounds. The true share with any hit is near 0.78%.
PGK inhibitor: blocks T. brucei phosphoglycerate kinase. PGK/GAPDH coupled, Kinase-Glo luminescence, 60 min. AID 602233. 380,000 tested, 0.043% active. Potency, µM (top dose mostly 57.5 µM), for inactives: top-dose activity change, negative = inhibition, hits mostly inhibitors. P07378; also: potency is read from the fitted curve at half-maximal effect; % is scaled to controls: 0 for no effect and ±100 for the full control effect; nearly all actives have a fitted effect of over 60% in size
Target sequence (P07378 whole entry, looked up): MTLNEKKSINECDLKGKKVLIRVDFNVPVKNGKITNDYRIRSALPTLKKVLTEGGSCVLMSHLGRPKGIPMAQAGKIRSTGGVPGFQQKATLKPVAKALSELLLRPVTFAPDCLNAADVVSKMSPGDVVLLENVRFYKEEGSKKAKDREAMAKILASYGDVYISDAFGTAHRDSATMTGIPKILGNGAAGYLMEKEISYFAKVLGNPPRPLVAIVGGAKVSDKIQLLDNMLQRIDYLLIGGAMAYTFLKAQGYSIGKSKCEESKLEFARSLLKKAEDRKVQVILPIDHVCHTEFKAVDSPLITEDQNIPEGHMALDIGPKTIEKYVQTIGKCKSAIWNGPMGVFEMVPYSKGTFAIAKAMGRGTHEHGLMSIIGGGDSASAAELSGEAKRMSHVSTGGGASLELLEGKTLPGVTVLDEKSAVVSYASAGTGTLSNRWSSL
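Luminescent ATP detection (Kinase-Glo Plus) follows a 60-minute room-temperature incubation, with wells lacking PGK as controls. Buffer: 100 mM TEA (pH 7.6), 5 mM MgCl2, 0.01% Tween-20. Coupling enzyme GAPDH (100 nM final) supplies unstable 1,3-BPG in-well.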
CCT chaperon mod: changes cytosolic chaperonin activity | 360,000 tested, 0.3% active | purified chaperonin ATPase assay, HTRF ADP detection, 30 min | activity change, % (no concentration beside the values), hits read low | AID 651819; in the data active = activity change below about -30%; also: % is scaled to controls: 0 for no effect and ±100 for the full control effect
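TRiC at 40 or 20 nM final (batch-dependent) in 30 mM Tris pH 7.4, 100 mM KCl, 5 mM MgCl2, 1 mM DTT, with compound at single 76 uM and 10 uM ATP, 30 min at 37 deg C. ADP detected by HTRF Transcreener, 665/615 ratio.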
PINK1 modulator: PINK1 expression modulation; 410,000 tested, 0.2% active; PINK1 immunofluorescence, high-content cytometry, 24 h; Potency, µM (top dose mostly 76.6 µM), for the others: at the highest dose activation (PINK1 increase), usual class: activators; active = well fitted activation curve with a large enough effect; inconclusive = small, poorly fitted or top-dose-only effect; cell line not stated here; also: potency is read from the fitted curve at half-maximal effect; % of control where 0% means no effect; nearly all actives have a fitted effect of over 65% in size
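Fluorescence from anti-PINK1 antibody, together with nuclear and cell stains, was scanned on a laser-scanning cytometer. Before staining, stable-line cells were incubated 24 hours with compounds at 5 concentrations; primary antibody 12 h at 10 degrees C.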
GLS inhibitor: glutaminase GLS (human) inhibition; 410,000 tested, 0.21% active; GLS enzymatic activity, qHTS titration; Potency, µM (highest dose often 45.5 µM), for inactives: at the highest dose activity change, negative = inhibition, hits mostly inhibitors; O94925; also: potency is read from the fitted curve at half-maximal effect; % is scaled to controls: 0 for no effect and ±100 for the full control effect
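Coupled fluorescence readout: glutamate oxidase/HRP/Amplex Red detect glutamate formed by hKGA from L-glutamine (1 mM solution added). Buffer 45 mM KH2PO4 pH 8.2, 0.02% Tween-20; reads at t0 and 30 min RT.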
PI4K2A inh: PI4K2A (human) kinase inhibition; Q9BTU6; purified PI4K2A, ADP-Glo luminescence, 1 h; hits give low values; activity change, negative = inhibition, % at 76.9 µM; 420,000 tested, 0.13% active; in the data active = activity change below about -50%; inconclusive = mostly about -30% to -49%;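 also: -100% = wells without enzyme as full effect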
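PI4K2A activity was measured by ADP-Glo luminescence: enzyme (4 ug/mL stock) and phosphatidylinositol (1.2 mM stock) in Tris pH 7.5/MgCl2/EGTA/Triton X-100 buffer were reacted with ATP (300 microM stock) for one hour at ambient temperature.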
* hit, by the source's call; i = inactive; ? = inconclusive; . = no result shown; ! = not active in a repeat; [ ] = dose if it differs, or a comment. Unless noted, calls follow the shape of the dose curve; as a rule, active = well fitted curve in the direction sought with a large enough effect; inconclusive = small, poorly fitted or top-dose-only effect, or another doubt; inactive = no such curve, though single readings can be large; an effect the other way counts as inactive or inconclusive.

SMILES	PGK inhibitor	CCT chaperon mod	PINK1 modulator	GLS inhibitor	PI4K2A inh
Cc1nc(S/C(=C\c2ccc(OCc3ccccc3Cl)cc2)C(=O)O)n[nH]1	0%	-1	-3%	19%	-5
Cc1nc2sc(-c3ccccc3)cc2c(=O)n1N	20µM*	1	5%	3%	-52*
O=C(Nc1ccncc1)c1ccc2c(c1)C(=O)N(C1CCCCC1)C2=O	-2%	1	0%	-11%	9
Fc1cccc(Cl)c1CNc1ccc(N2CCCC2)cc1	6%	2	10%	7.9µM*	-7
COc1cc2c(cc1OC)-c1cc3ccc(OC)c(OC)c3c[n+]1CC2	0%	0	0%	1%	-6
CC(C)CSc1nnc(CNC(=O)c2ccccn2)n1C	.	.	0%	.	.
C/C(=C\C(=O)c1cccnc1)Nc1ccc(O)cc1	i	1	0%	-3%	-61*
COc1ccc2c(c1)c(CC(=O)OC/C=C(\C)CC/C=C(\C)CCC=C(C)C)c(C)n2C(=O)c1ccc(Cl)cc1	.	.	.	.	-1
O=C(N/N=C/c1c[nH]c2ccccc12)c1cccs1	-4%	-40*	3%	14%	4
CC(C)(CS(=O)(=O)[O-])NC(=O)CC[N+](C)(C)CCO	2.2µM*	-1	2%	-11%	-21
Cc1ccc(-c2ccnc(-c3ccc(O)cc3)n2)cc1	4%	-38*	4%	6%	-4
CC(C)(CNC(=O)c1cnn(-c2ncc3c(n2)-c2ccccc2CCC3)c1C1CC1)N1CCOCC1	.	.	0%	.	.
Cc1ccccc1-n1sc2cc(F)ccc2c1=O	-4%	1	-2%	?	6
CCOC(=O)N1CCN(C(=O)CCS(=O)(=O)c2ccc3c(c2)CC(C)N3C(=O)CC)CC1 (centres undefined)	i	-77*	5%	-2%	-2
CCCCCCCCCCCCCCCC[N+](C)(C)Cc1ccccc1	.	.	.	32µM*	-4
NC(=O)Cc1ccc(Nc2nnc(-c3ccc(O)cc3)c3ccccc23)cc1	-4%	0	2%	11µM*	-6
CCN(CC)c1ccc2cc(-c3nc(-c4ccccc4)no3)c(=O)oc2c1	-8%	.	1%	-8%	-2
Cc1ccc(CNc2ncnc3sc(C(=O)N4CCC(N5CCCC(O)C5)CC4)c(C)c23)o1 (centres undefined)	.	.	1%	.	.
O=C(NCc1ccco1)c1sc(=S)n2c1[nH]c(=O)c1ccccc12	-9%	-1	?	?	-9
O=C(O)c1cc(O)c2c(c1)C(=O)c1cccc(O)c1C2=O	-27%	2	0%	22µM*	-5
CCN(CC)C(=O)CC(c1cc(OC)c(OC)c(OC)c1)c1c(OC)cc(OC)c2ccc(=O)oc12 (centres undefined)	0%	1	0%	6%	-1
O=C(O)CC/C(=C/c1cccc(NC(=O)c2ccccc2Cl)c1)c1nc2ccccc2s1	-4%	-1	-1%	?	6
O=C(CN1C(=O)c2ccccc2C1=O)NCC1Cc2cccc(-c3ncccn3)c2O1 (centres undefined)	.	.	-1%	.	.
CCCCCC(=O)Nc1cc(S(=O)(=O)O)cc2cc(S(=O)(=O)O)cc(O)c12	1.1µM*	-2	0%	1.8µM*	-59*
Cc1c(NC(=O)c2cc(-c3ccc(Cl)c(Cl)c3)on2)c(=O)n(-c2ccccc2)n1C	-3%	-2	4%	16µM*!	0
SMILES	PGK inhibitor	CCT chaperon mod	PINK1 modulator	GLS inhibitor	PI4K2A inh
Cn1cccc1C(=S)N=P(C1CCCCC1)(N1CCOCC1)N1CCOCC1	.	-52*	-2%[38.3 µM]	7%	-2
COc1cc(NC(=O)c2cc(-c3ccc(C)cc3)on2)cc(OC)c1OC	-2%	1	2%	-7%	-2
C/C1=C2N=C(/C=C3N=C(/C(C)=C4\[N-][C@@H]([C@H](CC(N)=O)[C@]4(C)CCC(=O)NC[C@@H](C)OP(=O)([O-])O[C@@H]4[C@@H](O)[C@H](n5cnc6cc(C)c(C)cc65)O[C@@H]4CO)[C@@]4(C)N=C1[C@H](CCC(N)=O)[C@@]4(C)CC(N)=O)[C@H](CCC(N)=O)C\3(C)C)[C@@H](CCC(N)=O)[C@@]/2(C)CC(N)=O.[CH3-].[Co+3]	.	.	.	-7%	.
CCOC(=O)C1CCCN(C(=O)c2cc(-c3ccco3)nc3ccccc23)C1 (centres undefined)	?	-2	-2%	13µM*	?
Cc1ncc2c(c1CNC(=O)c1ccccc1F)CCN(C(=O)c1csc(-c3cccs3)n1)C2	.	.	1%	.	.
C/C(=C\C(=O)c1ccccc1)Nc1ccc(O)cc1	-4%	0	1%	23%	-54*
O=C(COC(=O)c1cc(=O)[nH]c2ccccc12)c1ccc(Br)cc1	7%	-126*	1%	-7%	1
CCOc1ccc(S(=O)(=O)Nc2ccccc2C(=O)Nc2ccccc2N2CCOCC2)cc1	18%	-2	11µM*	17%	6
O=C(NC(=S)NNC(=O)c1ccccc1O)c1ccc(F)cc1	i	-3	-1%	24%	-3
c1coc(-c2ccc3nncn3c2)c1	.	-4	0%	6.3µM*	?
COc1ccc(NC(=O)c2sc3nc(C(F)(F)F)cc(C)c3c2N)cc1OC	i	.	40µM*	5%	-1
CC(C)c1c(C(=O)NCCN2CCOCC2)cnn1-c1nccc(-c2cccs2)n1	.	.	0%	.	.
O=C(Nc1cccc(-c2cn3ccccc3n2)c1)c1cc2ccccc2oc1=O	-3%	-61*	?	-5%	-10
Cc1cc(NC(=O)Cc2c(F)cccc2Cl)no1	.	1	0%[38.3 µM]	-1%	-5
O=C(/C=C/c1ccc(O)c(O)c1)c1ccccc1O	-5%	-2	-1%	5.6µM*	-14
CCOC(=O)C(=O)CCc1ccccc1	.	.	.	.	-2
Fc1ccc(N2CCN(Cc3ccc4c(c3)CN(Cc3cccn3-c3ncccn3)CCO4)CC2)cc1	.	.	0%	.	.
CC(C)(O)C#Cc1ccc(C(=O)NCCN2Cc3ccccc3OC(c3ccccc3F)C2)o1 (centres undefined)	.	.	-1%	.	.
Cc1cnc(-n2ncc(C(=O)NCCc3ccncc3)c2-c2cccs2)nc1-c1ccc(F)cc1	.	.	1%	.	.
OC[C@H]1O[C@H](O[C@]2(CCl)O[C@H](CCl)[C@@H](O)[C@@H]2O)[C@H](O)[C@@H](O)[C@H]1Cl	.	.	.	.	3
Cc1cc(-c2ccc(N=Nc3ccc4c(S(=O)(=O)O)cc(S(=O)(=O)O)c(N)c4c3O)c(C)c2)ccc1N=Nc1ccc2c(S(=O)(=O)O)cc(S(=O)(=O)O)c(N)c2c1O	.	.	.	14µM*!	.
CCOc1ccc(NC(=O)c2cc(SC)ccc2Cl)cc1	i	3	2%	6%	5
COc1ccc2nc(/C(C#N)=C\c3ccc(Oc4ccc([N+](=O)[O-])cn4)cc3)[nH]c2c1	-3%	-2	11µM*	-3%	3
O=C(O)c1cc(O)c2c(c1)[C@@H]([C@H]1c3cc(C(=O)O)cc(O)c3C(=O)c3c(O[C@@H]4O[C@H](CO)[C@@H](O)[C@H](O)[C@H]4O)cccc31)c1cccc(OC3O[C@H](CO)[C@@H](O)[C@H](O)[C@H]3O)c1C2=O (some centres undefined)	?	-5	1%	?	-26
Cc1oc(-c2ccccc2NC(=O)c2ccsc2)nc1CN(C)Cc1ccc2c(c1)CCCN2C	.	.	2%	.	.
